We go through 54 compounds from PubChem BioAssay (Tox21).

Several values for one entry are separate records, joined by “and”; a condition that tells them apart may be missing. Equal entries are not always repeated. Records with an inconclusive call do not appear. Entries that show only a call come without a potency. Where a structure was tested more than once in an assay, its records may differ in their call. Values without a mark were called inactive. Activity calls are given as the source filed them. The call rests on the fitted dose curve; in most records, active means well fitted cell-killing curve with a large enough effect in the repeat runs; inconclusive means weak or mixed curves, or effect the other way; inactive means flat fitted curve, though single readings scatter.

Test [1] in a line: cAMP Responsive Elements (CRE) small molecule antagonists, cell-based qHTS assay: qHTS cell viability counter screen (AID 2060913). Further: nearly all actives have a fitted effect of over 40% in size. Summed up:
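CRE-bla HEK293T cells were seeded in assay medium with 10% dialyzed FBS, incubated 18 hrs at 37 C, then exposed to compounds plus 0.25 uM final NKH477 for 3 hrs. Viability was read by CellTiter-Glo luminescence after 30 min, in the same wells.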

Test [2] can be described thus: cAMP Responsive Elements (CRE) small molecule agonists, cell-based qHTS assay: qHTS cell viability counter screen (AID 2060914).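 Further: viability read after 3 h of compound exposure; nearly all actives have a fitted effect of over 50% in size.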 In outline:
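HEK 293T CRE-bla; DMEM + 10% dialyzed FBS, 25 mM HEPES; 18 h pre-incubation; compound 3 h, 37 °C/5% CO2; CellTiter-Glo added after reporter read; luminescence after 30 min RT.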
Potency means the concentration at half of the fitted maximal effect.

With `CCC1NC(=O)c2cc(S(N)(=O)=O)c(Cl)cc2N1` (stereo unspecified), the Potency entry in test [1] is “inactive”. For the compound `CCCCCCCCCCCCC`, in test [1], the Potency result was “inactive”. Same read-out and setting: to `C[C@H]1C[C@H]2[C@@H]3CCC4=CC(=O)C=C[C@]4(C)[C@@]3(F)[C@@H](O)C[C@]2(C)[C@@]1(O)C(=O)CO` belongs “inactive”. For `CCn1cc(C(=O)O)c(=O)c2cc(F)c(N3CCNC(C)C3)c(F)c21` (stereo unspecified), the Potency result in test [1] was “inactive”. The same measure, in the same setting: to `CCN(CC)CCOc1ccc(Cc2ccccc2)cc1` belongs “inactive”; to `CC1=CC(O)CC(C)(C)C1` (stereo unspecified), “inactive”. Regarding `CC(=O)c1ccc(O)c(C(N)=O)c1`, the Potency entry in test [1] is “inactive”. Consider `O=C1CCc2ccc(OCCCCN3CCN(c4cccc(Cl)c4Cl)CC3)cc2N1`, for which the Potency result in test [1] was “inactive”. In the case of `CCN(CC#N)c1cccc(C)c1`, the Potency result in test [1] is “inactive”. As to `COC(=O)c1cc(S(N)(=O)=O)ccc1OC`, the Potency result in test [1] is “inactive”.

As to `Cc1cc(C)c(C)c(C)c1`, the Potency result in test [1] is “inactive”. As for `COc1ccc(Nc2ccc(OC)cc2)cc1`, the Potency entry in test [1] was “inactive”. As to `CCOc1cc(N)c(Cl)cc1C(=O)NCC1CN(Cc2ccc(F)cc2)CCO1` (stereo unspecified), the Potency result in test [1] is “inactive”. As for `NC(=O)[C@@H]1CSSCCC(=O)N[C@@H](CCCCN=C(N)N)C(=O)NCC(=O)N[C@@H](CC(=O)O)C(=O)N[C@@H](Cc2c[nH]c3ccccc23)C(=O)N2CCC[C@H]2C(=O)N1`, in test [1], the Potency entry is “inactive”.

`O=C1OC(=O)C2CCCCC12` (stereo unspecified): the Potency result in test [1] was “inactive”. As to `Cc1c(Cl)cccc1Cl`, the Potency result in test [1] was “inactive”. For `O=C(c1ccco1)N1CCNCC1`, the Potency result in test [1] was “inactive”. On to `CC1(C)CC(O)CC(C)(C)N1[O]`, for which the Potency entry in test [1] was “inactive”. Still for that read-out and setting: to `CC/C=C\CC/C=C/C(OCC)OCC` belongs “inactive”; to `CC(S)C(C)S` (stereo unspecified), “inactive”. Take `CCC(CC)Nc1ccc(C)c(C)c1`: the Potency entry in test [1] was “inactive”. For the compound `Cc1cccc2cccnc12`, the Potency entry in test [1] is “inactive”. As for `Cc1ccnc2c1NC(=O)c1cccnc1N2C1CC1`, the Potency result in test [1] was “inactive”.

Consider `CC(=O)Nc1ccc(O)cc1`, for which the Potency result in test [1] was “inactive”. As to `CCN(Cc1cccc(S(=O)(=O)O)c1)c1ccc(C(=C2C=CC(=[N+](CC)Cc3cccc(S(=O)(=O)[O-])c3)C=C2)c2ccccc2)cc1`, the Potency result in test [1] was “inactive”. As to `OCCCS`, the Potency result in test [1] and in test [2] was “inactive” throughout. Take `CCCCCCCCCCCC[N+](C)(C)Cc1ccccc1`: the Potency in test [1] was 60 µM (active) and 59.2 µM (active) and 13.3 µM (active).

As to `O=C(/N=N/C(=O)OCc1ccccc1)OCc1ccccc1`, the Potency result in test [1] and in test [2] was “inactive” each time. Take `CCCCCCCCOC(=O)c1ccc(O)cc1`: the Potency result in test [1] and in test [2] was “inactive” each time.

For the compound `COC(=O)c1c(Cl)c(Cl)c(C(=O)OC)c(Cl)c1Cl`, the Potency result in test [1] was “inactive”. On the same count and under the same terms, to `CC(=O)N[C@@H](CC(C)C)C(=O)O` belongs “inactive”.

Turning to `CC(=O)CC(=O)Nc1ccccc1C`, the Potency entry in test [1] and in test [2] was “inactive” each time. For the compound `CN(C)CCCN1c2ccccc2Sc2ccc(Cl)cc21`, in test [1], the Potency result was “inactive”. `CCOc1ccc(NC(=O)CC(C)O)cc1` (stereo unspecified): the Potency entry in test [1] was “inactive”. In the case of `CN(C)CCCN1c2ccccc2CCc2ccccc21`, the Potency result in test [1] was “inactive”. `C=CC(=O)[O-].C=CC(=O)[O-].[Zn+2]`: the Potency result in test [1] and in test [2] was “inactive” in each case. With `O=CC(=O)c1ccccc1`, the Potency entry in test [1] was “inactive”.

Regarding `C=CCCCCCCCC`, the Potency result in test [1] and in test [2] was “inactive” throughout.

Consider `O=[Se](O)O`, for which, in test [1], the Potency is 61.2 µM (active) and the viability change, negative = cytotoxic is 6.01% [at 18.9 µM]. In test [2], the Potency is 15.4 µM (active) and the activity change, negative = cytotoxicity was 25.7% [at 18.9 µM]. As to `CO[C@@]12[C@H](COC(N)=O)C3=C(C(=O)C(C)=C(N)C3=O)N1C[C@@H]1N[C@@H]12`, in test [1], the Potency entry was “inactive”. Take `CCCCOC(=O)CCC(C)=O`: the Potency result in test [1] and in test [2] was “inactive” throughout. As to `CC1=CC[C@H]2C[C@@H]1C2(C)C`, in test [1], the Potency result was “inactive”. With `O=C(O)[C@@H]1[C@H]2C[C@H]3c4[nH]c5ccccc5c4CCN3C[C@@H]2CC[C@@H]1O`, the Potency result in test [1] and in test [2] was “inactive” throughout. `Cc1cc(O)c(C)c(C)c1O`: the Potency entry in test [1] and in test [2] was “inactive” each time. Regarding `c1ccc2c(c1)-c1cccc3c1c-2cc1ccccc13`, the Potency entry in test [1] and in test [2] was “inactive” each time.

Turning to `O=c1c(O)c(-c2ccc(O)cc2)oc2cc(O)cc(O)c12`, the Potency entry in test [1] is “inactive”.

Turning to `N#Cc1ccccc1O`, the Potency entry in test [1] and in test [2] was “inactive” in each case. As to `O=C(c1ccccc1)C1CCC1`, the Potency result in test [1] and in test [2] was “inactive” throughout. In the case of `Cc1cc(F)ccc1-c1cc(N2CC[C@@H](O)[C@H]2CO)ncc1N(C)C(=O)C(C)(C)c1cc(C(F)(F)F)cc(C(F)(F)F)c1`, the Potency in test [1] is 44.6 µM (active). With `Nc1ncnc2c1ncn2[C@@H]1O[C@H](COP(=O)(O)O)[C@@H](O)[C@H]1O`, the Potency result in test [1] is “inactive”. For the compound `C1CCN2C[C@@H]3C[C@@H](CN4CCCC[C@@H]34)[C@H]2C1`, in test [1], the Potency entry was “inactive”. Regarding `CC[C@H]1CN2CCc3cc(OC)c(OC)cc3[C@@H]2C[C@@H]1C[C@H]1NCCc2cc(OC)c(OC)cc21`, the Potency entry in test [1] was “inactive”. On to `C[N+]1(C)[C@@H]2CC(OC(=O)[C@H](CO)c3ccccc3)C[C@H]1[C@@H]1O[C@@H]12` (stereo partly specified), for which the Potency entry in test [1] and in test [2] was “inactive” each time. Turning to `CC(O)C(C)O` (stereo unspecified), the Potency entry in test [1] and in test [2] was “inactive” throughout.
